CYP2C9 inhib = human CYP2C9 inhibition; AID 777; CYP2C9 Supersomes, luciferin-H conversion, luminescence; 96,000 tested, 20% active; inhibition, % at 5 µM; P11712;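 active = blocking of liver enzyme CYP2C9 beyond about 50% at 5 µM, limit read from the data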
CYP2C9 act = CYP2C9 (human) activation | 96,000 tested, 1.4% active | activation factor at 5 µM | P11712 | recombinant CYP2C9, luciferin-H conversion, luminescence; active compounds read high; factor 1 = untreated enzyme, 0 = blocked;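 active = activation factor of 2 or more for CYP2C9 at a 5 µM dose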;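 note: 0 = sulfaphenazole-blocked wells and 1 = vehicle-only wells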
CYP2C19 activ = increases human CYP2C19 enzyme activity; recombinant CYP2C19, luciferin-H EGE luminescence; active compounds read high; 0 = fully inhibited enzyme, 1 = untreated enzyme; P33261; activation factor at 5 µM; 96,000 tested, under 10 active; AID 1025;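 active = activation factor of at least 2 at 5 µM in the primary screen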;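 note: 0 = wells with 2.5 mM tranylcypromine and 1 = vehicle-only wells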
Target sequence (P33261 whole entry, looked up): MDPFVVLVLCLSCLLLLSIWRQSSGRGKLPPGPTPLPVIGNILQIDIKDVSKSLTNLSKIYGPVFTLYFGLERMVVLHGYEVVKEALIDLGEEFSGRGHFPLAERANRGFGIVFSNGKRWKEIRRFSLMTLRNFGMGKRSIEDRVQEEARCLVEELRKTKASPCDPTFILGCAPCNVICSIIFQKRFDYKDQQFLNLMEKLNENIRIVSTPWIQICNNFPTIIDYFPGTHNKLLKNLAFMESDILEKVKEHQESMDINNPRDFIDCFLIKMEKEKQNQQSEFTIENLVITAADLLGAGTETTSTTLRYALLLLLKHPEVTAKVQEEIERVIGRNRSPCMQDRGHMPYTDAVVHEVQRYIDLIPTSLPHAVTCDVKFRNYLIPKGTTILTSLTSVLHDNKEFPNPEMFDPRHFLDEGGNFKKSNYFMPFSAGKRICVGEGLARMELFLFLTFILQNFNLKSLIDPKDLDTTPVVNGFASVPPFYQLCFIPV
CYP2C19 inhib = blocks human cytochrome P450 2C19; inhibition, % at 5 µM; 96,000 tested, 21% active; AID 778; CYP2C19 Supersomes, luciferin-H EGE luminescence, 30 min; P33261;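 active = CYP2C19 inhibition above a set limit at 5 µM in the primary screen, cut at about 50% in these data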;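 note: plate controls were negative control wells for no effect and 2.5 mM tranylcypromine positive control for full effect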
* hit, by the source's call. Most compounds without a hit are left out; they make up all but 31% or so of the library.

SMILES | CYP2C9 inhib | CYP2C9 act | CYP2C19 activ | CYP2C19 inhib
COC(=O)CN1C(=O)C(O)(CC(=O)c2ccc(Cl)cc2)c2ccccc21 (stereo not drawn) | 7.7 | 0.9 | 0.7 | 25.3
Cc1cc(C)cc(-n2c3nc4ccccc4nc3c3c(=O)n(Cc4ccco4)cnc32)c1 | 10.3 | 0.9 | 1.1 | -9.1
COc1cc(S(=O)(=O)NCCCN2CCOCC2)ccc1Cl | -141.1 | 2.4* | 0.3 | 75.0*
O=C1c2cnc3nc(SCc4cccc(Cl)c4)nn3c2CC2c3ccccc3CCN12 (stereo not drawn) | 45.9 | 0.5 | 1.1 | -8.1
O=S(=O)(NCc1cc(-c2ccccc2)no1)c1ccc(Cl)cc1 | 5.0 | 0.9 | 0.2 | 77.6*
Cc1nn(Cc2ccc(C(=O)NC3CCCCC3)o2)c(C)c1Br | 50.1* | 0.5 | 0.2 | 75.6*
CCOC(=O)c1nnn(-c2nonc2N)c1CN(CC)CC | 2.3 | 1 | 0.6 | 36.4
COc1ccc(NC(=O)CN2c3cccc4cccc(c34)S2(=O)=O)c(OC)c1 | 36.6 | 0.6 | 0.1 | 91.2*
COc1ccc(-n2nnc3c(=O)n(Cc4cccc(C)c4)cnc32)cc1 | 55.8* | 0.4 | 0.8 | 24.2
O=C(CS(=O)(=O)Cc1ccccc1)Nc1nc2ccccc2s1 | 54.7* | 0.5 | 0.5 | 54.2*
COc1ccccc1NC(=O)N1CCCC1C(=O)NC12CC3CC(CC(C3)C1)C2 (stereo not drawn) | -14.0 | 1.1 | 0.9 | 10.0
CCCCNC(=O)NS(=O)(=O)c1ccc(C(=O)OC(C)C)o1 | 69.4* | 0.3 | 0.9 | 5.2
COc1ccc(N2C(=O)CC(Nc3cccc(C(C)=O)c3)C2=O)cc1OC (stereo not drawn) | 0.4 | 1 | 0.8 | 18.5
CN(C)CCCOC(=O)CCc1ccccc1 | 2.0 | 1 | 0.9 | 7.7
Cc1c(O)ccc2c3c(c(=O)oc12)CCC(C)C3 (stereo not drawn) | 11.7 | 0.9 | 0.1 | 93.1*
CC(=O)N1CCN(C(=O)COc2ccc(Br)cc2)CC1 | -0.4 | 1 | 0.1 | 88.8*
Cc1cc(OC(=O)c2cc(Cl)nc3ccccc23)ccc1Cl | 7.8 | 0.9 | 1 | 0.7
Cc1ccc(NC2=C(Cl)C(=O)OC2OC(=O)c2ccco2)cc1 (stereo not drawn) | 90.8* | 0.1 | 0.5 | 50.5*
O=C(Nc1ncc2c(n1)-c1ccccc1CC2)c1cccc(Cl)c1 | 21.4 | 0.8 | 0.9 | 14.2
N#CCSc1nc2ccccc2c(=O)n1CCC(=O)NCCc1ccccc1 | 8.9 | 0.9 | 0.9 | 14.2
COc1ccc(NC(=O)N(CCO)Cc2cc3c(C)cc(C)cc3[nH]c2=O)cc1 | 1.0 | 1 | 1 | 2.7
N#Cc1c(Cl)c(Cl)c2nnc(-c3ccc(Br)cc3)n2c1Cl | 93.7* | 0.1 | 0.6 | 39.4
Cc1ccc(-n2nnnc2SCC(=O)Nc2nc(-c3ccc(F)cc3)cs2)cc1C | 51.5* | 0.5 | 0.7 | 29.6
Cc1ccc(-c2noc(-c3ccccc3C(=O)N3CCN(C)CC3)n2)cc1 | 22.0 | 0.8 | 1 | -0.7
COc1ccc(-c2cc(C(F)(F)F)n3nc(C(=O)NCCCn4ccnc4)cc3n2)cc1 | 97.8* | 0 | 0.2 | 82.7*
SMILES | CYP2C9 inhib | CYP2C9 act | CYP2C19 activ | CYP2C19 inhib
CC(NC(=O)Cc1ccc(F)cc1)c1ccccc1 (stereo not drawn) | 3.3 | 1 | 0.6 | 44.3
O=C(CCl)c1ccc(Cc2ncc(C(F)(F)F)cc2Cl)s1 | 11.2 | 0.9 | 0.7 | 29.9
CCN1CCN(CCCNC(=O)C2CCCN(c3nnc(-n4cccc4)s3)C2)CC1 (stereo not drawn) | 19.2 | 0.8 | 0.9 | 5.7
CCOC(=O)CNC(=O)CSc1nnc(Cn2cnc3ccccc32)n1C | -2.8 | 1 | 1.1 | -10.0
O=c1c(Sc2ccccc2)c(C(F)(F)F)[nH]n1-c1ccccc1 | 96.7* | 0 | 0.8 | 15.0
CC(=O)Nc1ccc(OC(F)(F)C(F)F)c(NC(C)=O)c1 | -6.5 | 1.1 | 1.1 | -14.6
Cc1nnsc1NC(=O)OCc1ccc(Cl)cc1Cl | 43.5 | 0.6 | 0.3 | 71.3*
Cn1c(=O)c2c(nc(SCC(=O)OCc3ccccc3)n2C)n(C)c1=O | 80.1* | 0.2 | 0.7 | 26.5
CC(CC(=O)Nc1ccncc1)c1ccccc1 (stereo not drawn) | 95.6* | 0 | 0 | 98.0*
Cc1ccc(C(c2nnnn2Cc2cccs2)N2CCN(C(=O)c3ccco3)CC2)cc1 (stereo not drawn) | 48.3 | 0.5 | 0.3 | 71.1*
CCCCCCC1NC(C(=O)O)CS1 (stereo not drawn) | -3.6 | 1 | 1 | 3.2
Cc1onc(-c2c(Cl)cccc2Cl)c1C(=O)NCc1ccco1 | 80.9* | 0.2 | 0.1 | 89.3*
CCC(C)NC(=O)C1CCC(=O)N(c2ccc3c(c2)OCO3)C1c1ccc(OC)cc1 (stereo not drawn) | 26.5 | 0.7 | 0.6 | 38.6
COc1cccc(C(=O)Nc2ccccc2N2CCCC2)c1 | 26.3 | 0.7 | 0.3 | 68.7*
Cc1ccc(C(C)C)cc1S(=O)(=O)NCc1cccnc1 | 61.6* | 0.4 | 0.2 | 78.1*
Cc1cc(C)c2cc(CN(Cc3ccco3)C(=O)NCc3ccccc3)c(=O)[nH]c2c1 | 55.4* | 0.4 | 0.7 | 28.1
COc1ccc(C)cc1S(=O)(=O)Nc1ccccc1C | 62.5* | 0.4 | 0.1 | 85.3*
Cc1ccc(S(=O)(=O)N2c3cc(C)ccc3OCC2C(C)(C)C)cc1 (stereo not drawn) | 50.5* | 0.5 | 1 | 4.5
CCOC(=O)C1=C(CN2c3ccccc3CC2C)NC(=O)NC1c1ccccc1 (stereo not drawn) | 19.7 | 0.8 | 0.7 | 34.2
O=C(c1ccc(NC2=NC3CS(=O)(=O)CC3S2)cc1)N1CCc2ccccc2C1 (stereo not drawn) | -1.1 | 1 | 1 | 3.9
Fc1ccc(-c2nnc(SCc3ncc(-c4ccccc4)o3)n2CC2CCCO2)cc1 (stereo not drawn) | -10.9 | 1.1 | 0.9 | 11.4
CC(C)C(=O)N(Cc1cc2ccccc2[nH]c1=O)C(C)(C)C | 15.0 | 0.8 | 0.8 | 20.0
CCOc1ccccc1N(C(=O)c1ccco1)C(C(=O)NC1CCCC1)c1cccnc1 (stereo not drawn) | 17.3 | 0.8 | 0.4 | 56.2*
CS(=O)(=O)N(CC(=O)O)c1ccc(Oc2ccccc2)cc1 | 14.9 | 0.9 | 0.9 | 7.8
Clc1ccc(CN2CCN(c3ncnc4scc(-c5cccs5)c34)CC2)cc1 | 29.3 | 0.7 | 0.2 | 83.5*
SMILES | CYP2C9 inhib | CYP2C9 act | CYP2C19 activ | CYP2C19 inhib
CC1(C)CC(=O)C2=C(C1)NC(SCC(=O)Nc1ccccc1)=C(C#N)C2c1ccco1 (stereo not drawn) | 95.4* | 0 | 0 | 95.9*
COc1ccc(S(=O)(=O)N2CCOCC2)cc1C(=O)Nc1cc(C)on1 | -31.4 | 1.3 | 1.1 | -11.4
CC(=O)Nc1ccc(S(=O)(=O)N2CCSC2c2ccccc2Cl)cc1 (stereo not drawn) | 2.9 | 1 | 0.9 | 11.8
CS(=O)(=O)Nc1ccccc1C(=O)Nc1ccc2c(c1)OCCO2 | 73.4* | 0.3 | 0.9 | 10.7
Cc1sc2ncnc(NCCc3ccc(S(N)(=O)=O)cc3)c2c1C | 3.5 | 1 | 0.9 | 6.1
COc1ccc(C(=O)CN2C(=O)c3ccccc3C2=O)c(OC)c1C | 71.7* | 0.3 | 0.2 | 83.4*
Cc1csc(SCC(=O)c2ccc(S(=O)(=O)N3CCOCC3)cc2)n1 | 39.9 | 0.6 | 0.5 | 47.6
CCC(=O)Nc1cc(C(=O)OC(C(=O)c2ccc(C)c(C)c2)c2ccccc2)ccc1C (stereo not drawn) | 57.6* | 0.4 | 0.6 | 39.5
COCCN(CCOC)C(=O)c1cc2sc3ccccc3c2s1 | -178.6 | 2.8* | 0.7 | 34.2
CC(C)CCNC(=O)c1nnc(Cc2ccc(Cl)cc2)o1 | -89.1 | 1.9 | 0.9 | 11.6
